Screening results from PubChem BioAssay.
Most compounds without a hit are left out; they make up all but 1.3% or so of the library.
PME-1 inh: blocks human protein phosphatase methylesterase 1. AID 2130. Q9Y570. inhibition, % at 5.9 µM. 320,000 compounds, 0.53% hits. recombinant PME-1, FP-Rh probe fluorescence polarization;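 active = inhibition above the campaign mean of all compounds plus 3 SD, cut at about 26% in these data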;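 also: competitive labeling of PME-1 active site by serine hydrolase directed probe; 0% = PME-1 with DMSO and 100% = wells lacking PME-1 enzyme; inhibitors block probe labeling so polarization falls and inhibition rises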
LYPLA2 inh: LYPLA2 (human) inhibition in PME1 counter-screen. O95372. recombinant LYPLA2, FP-Rh probe fluorescence polarization. inhibition, % at 5.9 µM. 320,000 compounds, 0.38% hits. AID 2177;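 active = inhibition above the screen-wide mean plus 3 SD, limit set per campaign, cut at about 26% in these data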;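 also: 0% = LYPLA2 with DMSO and 100% = wells lacking LYPLA2 enzyme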
Fam108B counter: counter-screen for RBBP9 inhibitors: inhibitors of mouse Fam108B | inhibition, % at 9.51 µM | 300,000 compounds, 0.33% hits | recombinant Fam108B, FP-Rh probe fluorescence polarization;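 active = inhibition above the screen mean inhibition plus 3 SD, computed separately per campaign, cut at about 18% in these data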;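 also: inhibitors lower polarization as less probe binds the enzyme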
LYPLA1 inh: LYPLA1 (human) inhibition in PME1 counter-screen; O75608; recombinant LYPLA1, FP-Rh probe fluorescence polarization; inhibition, % at 5.9 µM; 320,000 compounds, 0.16% hits; AID 2174;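 active = inhibition above the mean of all tested compounds plus 3 SD, set per campaign, cut at about 14% in these data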;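 also: inhibitors block serine hydrolase probe labeling of LYPLA1 so polarization falls; 0% = enzyme with DMSO and 100% = wells lacking LYPLA1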
PREPL inh: inhibitors of human prolyl oligopeptidase-like enzyme PREPL. Q4J6C6. recombinant PREPL, fluorescence polarization activity-based probe. inhibition, % at 5.96 µM. 320,000 compounds, 0.68% hits; in the data active = inhibition above about 43%;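 also: 0% = enzyme with DMSO and 100% = wells lacking enzyme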
Target sequence (Q4J6C6 whole entry, looked up): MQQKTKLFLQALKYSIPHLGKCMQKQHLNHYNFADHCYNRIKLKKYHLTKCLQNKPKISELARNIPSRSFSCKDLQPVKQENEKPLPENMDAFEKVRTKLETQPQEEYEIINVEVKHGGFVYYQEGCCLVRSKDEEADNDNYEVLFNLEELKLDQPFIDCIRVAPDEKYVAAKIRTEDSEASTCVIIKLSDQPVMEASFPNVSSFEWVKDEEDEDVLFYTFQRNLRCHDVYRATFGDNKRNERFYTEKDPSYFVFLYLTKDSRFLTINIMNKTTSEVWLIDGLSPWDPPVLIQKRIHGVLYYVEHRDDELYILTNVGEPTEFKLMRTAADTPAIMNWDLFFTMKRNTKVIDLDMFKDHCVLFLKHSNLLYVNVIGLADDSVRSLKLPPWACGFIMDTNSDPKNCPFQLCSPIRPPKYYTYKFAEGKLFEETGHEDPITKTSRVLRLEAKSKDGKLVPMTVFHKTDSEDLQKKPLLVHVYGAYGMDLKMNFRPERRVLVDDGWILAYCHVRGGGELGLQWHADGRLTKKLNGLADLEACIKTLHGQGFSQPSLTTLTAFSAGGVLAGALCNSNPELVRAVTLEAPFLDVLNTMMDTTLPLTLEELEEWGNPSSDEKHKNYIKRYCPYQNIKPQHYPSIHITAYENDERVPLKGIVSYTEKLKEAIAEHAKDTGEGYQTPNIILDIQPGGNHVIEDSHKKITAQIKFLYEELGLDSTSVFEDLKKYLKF
Active calls of the source: *; x = not tested or not shown.

SMILES	PME-1 inh	LYPLA2 inh	Fam108B counter	LYPLA1 inh	PREPL inh
O=S(=O)(c1ccc(N2CCC(c3ccc(Cl)cc3)=N2)cc1)N(CCO)CCO	6	12	3	9	35
COc1cc(/C=N/NC(=O)COc2ccccc2[N+](=O)[O-])ccc1OC(=O)c1ccco1	-4	1	0	-1	101*
COC(=O)N1C(=O)[C@](c2ccccc2)(C(C)C)N1C(=O)OC	35*	-4	-4	-1	3
O=C(O)c1ccccc1Nc1cccc(OCc2ccc3ccccc3n2)c1	30*	9	5	-1	37
O=C(NNS(=O)(=O)c1ccc(Br)cc1)c1ccccc1-n1cccc1	8	3	-2	-4	-1
CC1(C)Cc2c(c(N3CCCC3)nc3sc4c(N5CCN(CCO)CC5)ncnc4c23)CO1	2	-5	-3	-1	48*
Cc1cccc(NC(=O)CCC(=O)OCC(=O)c2ccc(Oc3ccc([N+](=O)[O-])cc3)cc2)c1	5	31*	3	1	5
O=S(=O)(c1ccc(Br)c2ccccc12)N1CCCC1	7	-3	-4	-1	1
CCCCn1c(NC(=O)c2ccc(F)cc2)c(C#N)c2nc3ccccc3nc21	20	61*	56*	60*	34
O=C(CCCN1C(=O)c2cccc3cccc(c23)C1=O)NCc1ccco1	8	0	1	-2	5
Cc1cccc(-n2c3nc(=O)[nH]c(=O)c-3cc3cc([N+](=O)[O-])ccc32)c1	31*	-1	13	0	3
COc1ccc(N2CCN(S(=O)(=O)CCNC(=O)/C=C/c3ccccc3)CC2)cc1	-4	3	0	0	21
CN(C(=O)CSc1nnc(-c2cccnc2)o1)C1CCCCC1	-4	6	x	1	-7
COc1ccc(CN2C=C3C(=O)C(C)(OC(=O)CCc4ccccc4)C(=O)C=C3C=C2c2ccc(C#N)cc2)cc1 (configuration not stated)	10	2	9	-5	33
COc1cc(/C=N/NC(=O)c2cccc(NC(=O)c3ccccc3)c2)ccc1O	10	8	11	-5	12
CCCN(CCC)CCNC(=O)C1CCN(Cc2nc(-c3ccc(Cl)cc3)oc2C)CC1	3	-4	-4	-2	45*
CC(C)(C)c1ccc(NC(=O)C2=CC=CN3CCS(=O)(=O)N=C23)cc1	55*	2	x	0	8
Cc1cc(C)nc(SCC(=O)c2ccc(O)c(O)c2)n1	-7	8	1	2	7
O=C(COC(=O)c1cccc2c1C(=O)c1ccccc1C2=O)NC1CCCCC1	41*	3	7	4	7
Cc1cc(C=O)c(C)n1-c1cccc(C(=O)O)c1	-6	-2	1	-3	0
Cc1cc2cc(CNC(=O)COc3ccccc3)ccc2n1C	8	8	9	7	52*
Cc1ccc(NC(=S)NNc2ccc([N+](=O)[O-])cc2S(=O)(=O)Nc2ccccc2C(=O)O)cc1C	48*	-5	9	-8	17
O=C(N/C(=C\c1ccc(Cl)cc1)C(=O)N1CCOCC1)c1ccco1	-3	-2	-1	1	6
Cc1cccc(-n2c3nc(=O)[nH]c(=O)c-3cc3c(C)nn(-c4ccccc4)c32)c1C	-7	-9	-2	-2	0
O=C(OCc1nnc(-c2ccccc2)o1)c1cc(S(=O)(=O)N2CCOCC2)ccc1F	-3	1	-1	2	12
SMILES	PME-1 inh	LYPLA2 inh	Fam108B counter	LYPLA1 inh	PREPL inh
N#C/C(=C\c1ccc(Oc2ccc(C(F)(F)F)cc2[N+](=O)[O-])cc1)c1nc2ccccc2[nH]1	7	-3	7	-1	37
COc1cccc(C(=O)Nc2sc3c(c2C#N)CCN(C(C)=O)C3)c1	1	-2	-2	-1	19
O=C(N/N=C/c1ccco1)/C(=C/c1cccc([N+](=O)[O-])c1)NC(=O)c1ccccc1	1	9	3	0	47*
Cc1ccc(C(=O)COC(=O)c2cccc(NC(=O)c3ccc([N+](=O)[O-])cc3[N+](=O)[O-])c2)cc1	32*	24	12	-19	13
Nc1ccc2oc(-c3cc(Br)ccc3Cl)nc2c1	28*	-1	5	4	6
CCOc1ccccc1NC(=O)CC1Nc2cc(C)c(C)cc2NC1=O (configuration not stated)	35*	-5	6	-3	9
O=C(c1cc2cc(Cl)ccc2[nH]1)N1CCN(Cc2ccc3c(c2)OCO3)CC1	-1	9	-3	2	8
C=CCc1cccc(/C=N/NC(=O)CNc2cccc3ccccc23)c1O	39*	13	17	-6	4
O=C(O)c1cccc(S(=O)(=O)NCC2COc3ccccc3O2)c1 (configuration not stated)	x	x	x	x	-6
CSc1ccccc1C(=O)NCCCn1ccnc1	144*	7	-1	2	-1
CCOC(=O)CSc1nc2cc3c(cc2cc1C#N)OCCO3	34*	-4	-2	-2	2
O=C(CNc1ccc(F)cc1)N/N=C/c1c(O)ccc2ccccc12	37*	-2	9	-9	37
CCn1c(=S)sc2c(=O)n(CC(=O)Nc3ccc(C(C)=O)cc3)c(C)nc21	1	7	4	4	5
C/C(=N\NC(=O)c1ccc(Br)cc1)C1C(=O)c2ccccc2C1=O	10	1	16	18*	5
O=C1S/C(=C\C=C\c2ccco2)C(=O)N1c1ccc(O)cc1	-3	-3	5	-8	7
O=C(O)c1cccc(-n2c(/C=C/c3ccc([N+](=O)[O-])cc3)nc3ccccc3c2=O)c1	30*	10	1	3	7
CCOC(=O)CSc1nc2cc3c(cc2cc1C#N)OCO3	22	3	-2	1	14
O=C(NCCNC(=O)c1ccccc1Cl)c1ccco1	2	8	-3	8	5
Cc1ccc(/C=C(\CCC(=O)O)c2nc3ccccc3s2)cc1[N+](=O)[O-]	11	-5	1	-4	15
CSc1nnc(CCNS(=O)(=O)c2ccccc2Br)n1C	1	9	6	-2	-12
CCOc1ccc(/C=N/NC(=O)c2ccccc2O)cc1CN1CC2CC(C1)c1cccc(=O)n1C2 (configuration not stated)	-1	7	x	-1	19
Nc1c(C(=O)Nc2nc3ccccc3s2)sc2nc(-c3cccs3)ccc12	34*	-6	8	-13	10
Cc1c(C(=O)c2ccc([N+](=O)[O-])cc2)c(=O)n(C)c(=O)n1C	4	2	5	1	11
COc1cc2c(cc1NC(=S)Nc1cccc(C)c1)oc1ccccc12	7	-9	5	-3	44*
Cc1ccc2c(c1)C1C=CCC1C(C(=O)O)N2 (configuration not stated)	14	5	46*	-8	22
